tim23-1 inh: growth inhibitors of tim23-1 mutant yeast, primary screen, luminescence, uHTS. S. cerevisiae tim23-1 growth, BacTiter-Glo luminescence, 24 h. inhibition, % at 20 µM. hit rate 1.3% among 330,000;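 active = growth inhibition of the mutant yeast at or above 50%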;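 also: temperature-sensitive mutant grown at 25 °C; plate controls were DMSO-treated mutant yeast for no effect and medium wells lacking yeast for full effect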
NLRP3 yeast inh: NALP3 inflammasome inhibitors in reconstituted yeast, primary screen, luminescence, uHTS. Yeast reconstituted NLRP3/ASC/caspase-1, beta-gal luminescence, 24 h. inhibition, % at 10 µM. hit rate 0.39% among 330,000. AID 2825, 2010;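 active = inhibition of 50% or more; inactive = inhibition below 50%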;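 also: plate controls were induced DMSO wells for no effect and uninduced yeast grown without galactose for full effect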
tim10-1 inh: growth inhibitors of tim10-1 mutant yeast, primary screen, luminescence, uHTS; hit rate 2.2% among 330,000; AID 463190, 2010; S. cerevisiae tim10-1 ts strain growth, BacTiter-Glo, 24 h; inhibition, % at 20 µM;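 active = inhibition of at least 40%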;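 also: mutant grown at 25 °C; 0% = DMSO wells with yeast and 100% = wells holding no yeast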
TIM10 inh: growth inhibitors of isogenic TIM10 control yeast, primary screen, counter-screen for tim10-1 yeast inhibitor project, luminescence, uHTS. AID 463195, 2010. S. cerevisiae TIM10 strain growth, BacTiter-Glo luminescence, 24 h. inhibition, % at 10 µM. hit rate 1.4% among 330,000;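 active = inhibition of 40% or more at the single tested concentration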;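 also: wild-type TIM10 isogenic control strain grown at permissive 25 °C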
CR mimetic SO: reduction of superoxide in aged yeast, primary screen, HTS; S. cerevisiae aged cells, superoxide DHE fluorescence; hits give low values; superoxide response (% of plate mean), % at 10 µM; hit rate 0.18% among 330,000; AID 2690, 2010;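 active = superoxide response under a set limit, about three screen SD below normal, cut at about 65% in these data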;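 also: yeast aged for seven days with compound at 30 °C before DHE staining; 100% = average MFI of all compound-treated wells on the plate with controls excluded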
NALP3 confirm: NALP3 inhibitors retested in yeast, confirmation, luminescence, single concentration; shares compounds with NLRP3 yeast inh; yeast expressing human NALP3; inhibition, % at 10 µM; hit rate 81% among 1,300; in the data active = inhibition above about 48%
Casp1-ASC yeast: CASP1-PYCARD signaling inhibition in yeast, confirmatory test, counterassay for NLRP3 inhibitor program, one-dose. shares compounds with NLRP3 yeast inh. yeast expressing Caspase-1-ASC, luminescence counter screen. inhibition, % at 10 µM. hit rate 66% among 1,000
NALP3 retest: NALP3 inhibitors in yeast, repeat test, confirmation, luminescence, single concentration, retest; shares compounds with NLRP3 yeast inh; yeast expressing human NALP3, luminescence read-out; inhibition, % at 10 µM; hit rate 53% among 1,000
* marks the source's active call; other numbers are inactive results; x = not tested or not shown. Only some compounds are listed: those with a hit (about 3.8% of all), similar ones and a draw of the others. Rule as the data show it, unless noted: active = inhibition above about 50%; inactive = the rest.

SMILES	tim23-1 inh	NLRP3 yeast inh	tim10-1 inh	TIM10 inh	CR mimetic SO	NALP3 confirm	Casp1-ASC yeast	NALP3 retest
OC(COC(c1ccccc1)c1ccccc1)CN1CCc2ccccc2C1 (stereo unspecified)	6	9	15	13	104	x	x	x
Cc1ccc2c(c1)c1c(n2C)C(=O)CCC1	4	54*	-3	-1	92	56*	63*	52*
O=C(c1ccncc1)c1ccc(NC(=O)c2cccs2)cc1	-6	-10	-21	24	116	x	x	x
O=c1c(-c2ccccc2)c(O)c2cccc3c2n1CCC3	-33	-12	-12	35	123	x	x	x
CCOc1ccc(CSCCNC(=S)Nc2ccc(OC)cc2)cc1	19	68*	15	5	76	64*	50	35
O=C(NNC(=S)NC(=O)c1ccc(Br)cc1)c1ccc([N+](=O)[O-])cc1	30	53*	-2	8	104	37	37	54*
NS(=O)(=O)c1ccc(CNc2nc(-c3cccnc3)nc3ccccc23)cc1	8	4	-5	-10	92	x	x	x
Cc1ccc(NC(=O)C2CCN(c3ncnc4c3nc3n4CCCCC3)CC2)nc1	16	8	21	8	96	x	x	x
O=C(Nc1ccccc1)C1=C[C@H](c2ccccc2)C[C@H](OCCCCO)O1	17	13	20	-16	112	x	x	x
COc1ccc(C(=O)NCCc2nnc3ccc(SCC(=O)N4CCOCC4)nn23)cc1	0	8	8	5	106	x	x	x
O=C(Nc1ccc(Br)cn1)c1cccc2ccccc12	44	52*	34	2	102	21	x	x
O=C(Nc1cccnc1Cl)c1cc(-c2ccc(Br)cc2)on1	11	18	2	-15	100	x	x	x
COc1ccc(CSCCN)cc1Cl	27	68*	7	18	82	69*	71*	73*
Cc1snc(SCc2ccc(Cl)cc2)c1C#N	1	52*	-5	5	96	49*	63*	25
CCCCCCCCC(=O)N/N=C/c1ccccn1	24	23	34	3	91	x	x	x
Cc1c(-n2cccc2C=O)cccc1[N+](=O)[O-]	17	8	0	-29	107	x	x	x
O=C(COC(=O)c1cccc(OC(F)F)c1)NCC1CCCO1 (stereo unspecified)	11	5	19	-1	96	x	x	x
O=C1COc2ccc(S(=O)(=O)N3CCCCCC3)cc2N1	25	-4	23	3	102	x	x	x
COC(=O)CNC(c1ccccc1)c1cc(Br)ccc1NC(=O)CNC(=O)OCc1ccccc1 (stereo unspecified)	42	9	28	30	94	x	x	x
CCOC(=O)Cc1csc(NC(=O)c2cc(C)c(C)s2)n1	12	65*	-26	-34	84	60*	79*	63*
CCNC(=S)N(CCc1c(C)[nH]c2ccccc12)Cc1cccnc1	7	6	22	0	113	x	x	x
Cc1ccc(NN2C(=O)C=C(c3ccccc3)C2=O)cc1	36	83*	-5	9	x	72*	96*	62*
CC(C)(C)c1ccc(C(=O)NNc2ccc(F)cc2F)cc1	27	53*	12	14	107	44	x	x
COc1ccc(NC(=O)c2ccc(F)c(F)c2)c2ccccc12	2	50*	-3	4	98	61*	27	44
CN(C)c1ccc(C(=O)/C=C/c2ccccc2)cc1	5	53*	21	16	74	72*	43	40
SMILES	tim23-1 inh	NLRP3 yeast inh	tim10-1 inh	TIM10 inh	CR mimetic SO	NALP3 confirm	Casp1-ASC yeast	NALP3 retest
O=C(NC1CC1)c1c(O)c2ccccc2[nH]c1=O	33	69*	-23	14	88	75*	40	46
c1ccc(-c2ccc(-c3cn4c(n3)CCC4)cc2)cc1	41	66*	-20	-119	109	68*	87*	74*
Oc1ccccc1/C=N/NC(=S)NCCc1ccccc1	x	x	x	x	102	x	x	x
O=C(c1ccccc1)n1ccc(-c2cnc(-c3ccccc3)s2)n1	10	62*	-10	0	99	60*	25	10
CCOc1ccc(NC(=O)CC2S/C(=N/N=C3CCCCCC3)NC2=O)cc1 (stereo unspecified)	31	13	17	8	99	x	x	x
O=C(NNC(=O)c1ccc(Oc2ccc(C3SCCS3)cc2)o1)c1ccc(Cl)cc1	1	53*	0	-5	90	34	x	x
S=C(Nc1cc(Cl)cc(Cl)c1)NC1CCN(Cc2ccccc2)CC1	7	56*	12	16	97	53*	x	x
O=C(Nc1nc2c(Cl)ccc(Cl)c2s1)C1CC1	30	8	40	35	88	x	x	x
COc1ccc(C(=O)NC(=S)NNC(=O)c2cccc(C)c2)cc1	23	51*	21	16	204	48	49	48
Cc1[nH]nc(N=CC2=C(O)CC(c3ccco3)CC2=O)c1-c1ccc(Cl)cc1 (stereo unspecified)	27	3	25	21	115	x	x	x
NS(=O)(=O)c1ccc(NC(=O)c2cc(Cl)sc2Cl)cc1	11	7	19	5	88	x	x	x
CCCCSc1cc(=O)[nH]c(N)n1	5	5	-4	-7	111	x	x	x
COc1ccccc1N(CC(=O)N/N=C/c1ccccc1C(=O)O)S(C)(=O)=O	13	7	-3	-4	67	x	x	x
Cc1ccc(C(=O)NNC(=S)NC(=O)c2ccc(Cl)cc2Cl)cc1	-12	51*	-5	6	173	66*	50*	49
Cc1ccc(-c2nn(-c3ccccc3)cc2CO)cc1	21	26	3	9	106	x	x	x
COCCN(C(=O)c1ccccc1OC1CCN(S(C)(=O)=O)CC1)C(C)C	14	16	1	-4	76	x	x	x
O=C(Nc1ccccc1)C1(c2ccccc2)CC1(Cl)Cl (stereo unspecified)	28	18	18	28	98	x	x	x
C=CCNC(=O)c1c(Cl)nc(C)c([N+](=O)[O-])c1C	6	-12	23	-10	107	x	x	x

High-throughput results: PubChem BioAssay, several laboratories
